Screening data deposited in PubChem by National Center for Advancing Translational Sciences (NCATS).
Pf Dd2 growth: inhibitors of Plasmodium falciparum Dd2 growth; Potency, µM (highest dose often 28.9 µM), without a hit: top-dose activity, negative = inhibition, usual class: inhibitors; AID 1347417; hit rate 4.3% among 120,000; P. falciparum Dd2 growth, SYBR Green, 72 h; active = well fitted inhibition curve with a large enough effect;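 note: plate controls were DMSO vehicle for no effect and reference drug for full effect; nearly all actives have a fitted effect of over 65% in size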
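Infected erythrocytes (Dd2, 0.3% parasitemia, 2.5% hematocrit final) are added to compound in RPMI-1640/Albumax II medium, grown 72 h at 37C in low oxygen, then lysed with saponin/Triton-X containing SYBR Green and read by fluorescence.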
Active calls of the source: *; i = inactive; [ ] = another dose, or the depositor's remark. Many of the other results were omitted from the sample, so hits are more common in it than they were. Potency is the fitted concentration of half-maximal effect.

SMILES | Pf Dd2 growth
O=C(CCn1ccn2nc3c(c2c1=O)CCCC3)NCc1ccco1 | -4%
O=C(CN1C(=O)C2(SCC(=O)N2c2ccc(F)c(F)c2)c2ccccc21)Nc1ccccc1F (configuration not stated) | 13µM*
CCc1noc(-c2cn(C3CCN(C(=O)c4cccc(Cl)c4)C3)nn2)n1 (configuration not stated) | -16%
COCc1nnc(NC(=O)C2c3ccccc3C(=O)N(CC(C)C)C23CCCCC3)s1 (configuration not stated) | 3.5µM*
Cc1noc(C)c1CCCNC(=O)c1ccc(N2CCN(CC3CC3)CC2)nc1 | -12%
c1ccc(Cc2nnc([C@H]3CCN(CC4CCCCC4)C3)o2)cc1 | i
Cc1ccc(C(=O)N2CCC(Cc3nc(-c4ccc(F)cc4)no3)CC2)cn1 | -23%
CCOc1ccccc1NC(=O)c1c(NC(=O)COc2ccc(Cl)cc2)sc2c1CCCCC2 | i
COc1cccc(OCc2nc3c(n2Cc2ccccc2)C(=O)N(C)CCN3)c1 | i
COc1ccccc1N1CCN(c2ncc3c(n2)CCN(Cc2ccccc2F)C3)CC1 | 42%[5.79 µM]
O=C1CCN(C(=O)CCc2ccccc2)CCCCCCN1 | -1%
Cc1ccc(-c2n[nH]c3c2C(c2ccccc2Cl)N(c2ccc(C(=O)O)cc2)C3=O)cc1 (configuration not stated) | -6%
CN1C[C@H](NC(=O)C2CCOCC2)CCC[C@@H](C(=O)NC2CC2)CC1=O | -3%[44.1 µM]
Cc1nnc(N2CCC(C(=O)NCCc3ccccc3)CC2)c2nn(-c3ccccc3)c(C)c12 | -16%
COC(=O)c1ccc([C@@H]2Nc3c(OC)ccc(C)c3[C@@H]3C=CC[C@@H]32)cc1 | 3.2µM*
COCCN1C(=O)[C@H]2CN(Cc3ccc(OC)cc3OC)C[C@H]2C1=O | i
Cc1sc2ccn(C)c(=O)c2c1C(=O)NCc1ccccc1Cl | i
CCOC(=O)c1ccc(N2C(=O)c3n[nH]c(-c4cccs4)c3C2c2ccc(C)cc2)cc1 (configuration not stated) | 49%
CCOc1ccc(Cl)cc1CN(C)c1cc(C2CC(O)C2)nc(N)n1 (configuration not stated) | 11µM*
O=C(c1ccc(Cl)cc1)N1CCC2(CC1)CN[S+](=O)([O-])c1cccnc1O2 | 8%
O=C(Cc1ccsc1)N1CCC2(CC1)CC(N(Cc1ccccc1)C1CC1)CCO2 (configuration not stated) | -9%
Cc1c(C(=O)NCCN(C)C)oc2c1-c1nn(Cc3cccc(Cl)c3)cc1CC2 | -7%
O=C(Cn1cc(S(=O)(=O)Cc2ccccc2Cl)c2ccccc21)NCc1ccccc1Cl | i
CCn1ccc2c(CN3CCC4(CCCN(CCOC)C4=O)C3)cccc21 (configuration not stated) | -14%
CC(C)NC(=O)N[C@H]1CCN2C(=O)c3cc(/C=C/c4ccccc4)ccc3NC(=O)[C@H]12 | i
SMILES | Pf Dd2 growth
CCOc1ccccc1N1CCN(C(=O)c2ccc3c(c2)N(C)C2CCCCN2C3=O)CC1 (configuration not stated) | 5µM*
Cn1ccnc1CN1CCCC(c2ccc(C(=O)O)cc2)C1 (configuration not stated) | -3%
COc1ccccc1C(=O)N1CC2(C1)C(=O)Nc1ccccc12 | -2%
CC(=O)N(C)Cc1ccccc1C(F)(F)F | -2%[44.1 µM]
COCCOCc1nc(C2CCN(C(=O)NCc3ccc(C)cc3)CC2)no1 | -25%
COc1ccc(CN2CCc3oc(C)c(C(=O)N4CCOCC4)c3C2)cc1 | i
O=C(Nc1ccccc1)c1ccc(-c2cccc3c2CCNC3)o1 | 11µM*
CCN1c2cc(C(=O)NCc3ccccc3C)ccc2C(=O)N2CCCCCC21 (configuration not stated) | 6.3µM*
CCCN1CCN(c2ncnc3sc(C(=O)Nc4ccc(OC(F)(F)F)cc4)c(C)c23)CC1 | 5µM*
COc1ccc(-c2cn3c(n2)sc2cc(C(=O)NCCCN4CCCCCC4)ccc23)cc1 | 8.9µM*
Cc1cccc(N2C(=O)CSC23C(=O)N(C)c2ccccc23)c1 (configuration not stated) | i
CCN(CC)c1ccc(NC(=O)Cn2c3ncccc3c(=O)n2-c2ccccc2)c(C)c1 | 7%
CCOc1ccc(NC(=O)c2cc3nc(-c4ccc(OC)cc4)cc(C(F)(F)F)n3n2)cc1 | 70%
CC1=CCN(Cc2ccc(OCC(O)CN3CCN(C)CC3)cc2)CC1 (configuration not stated) | 7%
CCN(CC)C(=O)[C@@H]1CCC[C@@H](NC(=O)c2cc(C)on2)CN(C)C(=O)C1 | -10%[44.1 µM]
C=CCn1cc2c3c(cccc31)[C@H](CC(C)C)N[C@H](C(=O)NCc1ccccc1OC)C2 | -9%[44.1 µM]
CN1CC(c2ccccc2)CC2(CCN(C(=O)CCCn3ccnc3)CC2)C1 (configuration not stated) | 13µM*
O=C(CN1C(=O)CCSc2ccccc21)Nc1ccccc1F | 4%
O=C1NC(=NC2CCCC2)C2(CCN([S+](=O)([O-])c3ccccc3)CC2)N1c1cccnc1 | 16%
COc1cc(OC)c(NC(=O)C2CCN(S(=O)(=O)c3c(C)noc3/C=C/c3c(C)cc(C)cc3C)CC2)cc1Cl | i
O=Cc1cccc(-c2cncnc2)c1 | 3%[44.1 µM]
Cc1ccc(-c2cccc(CN)c2)c(C)c1 | 14µM*
CN(C)[C@H]1C[C@@H](Cc2cc(CCO)on2)C1(C)C | -6%[44.1 µM]
CCC1(N2CCN(S(=O)(=O)c3ccc(F)c(C)c3)CC2)CCN(S(C)(=O)=O)C1 (configuration not stated) | -12%
CC(=O)Nc1ccc(CNC2(Cc3cc(CN(C)C)on3)COC2)cc1 | -7%[44.1 µM]
O=S(=O)(c1cccnc1)N1CCc2onc(-c3cccc4ccccc34)c2C1 | -17%
COc1cc(-c2nc(-c3ccccc3)c(-c3ccc(Br)cc3)[nH]2)cc(OC)c1O | 1.4µM*
COc1ccc(Nc2cnc3ccc(-c4ccc(OC)c(OC)c4)nn23)cn1 | i
O=C(CCc1ccccc1)N1CCC(Cc2nc(-c3ccc(F)cc3)no2)CC1 | i
